High-throughput results: PubChem BioAssay, several laboratories
PKA-R1A act: activators of PKA-R1A complex; P00514+P68181; PKA-R1A dissociation, Cy5-IP20 fluorescence polarization; scaled: DMSO 0%, 113 µM cGMP 100%; activation, % at 11.4 µM; hit rate 0.083% among 340,000;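 active = percent activation above the mean of all tested compounds plus 3 SD, cut at about 19% in these data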;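 also: higher means more PKAc released from R1A so a rise in polarization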
PKA-R2B act: PKA-R2B complex activation. hit rate 0.079% among 340,000. activation, % at 11.4 µM. PKA-R2B holoenzyme dissociation, Cy5-IP20 fluorescence polarization; R2B truncated from residue 108, S112A mutant; 0% DMSO only, 100% 113 µM cGMP. P22694+P31323;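 active = activation above a cutoff set at the mean over all compounds plus 3 SD, cut at about 18% in these data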;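 also: higher means more holoenzyme dissociation and a rise in polarization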
TMEM16A act: mouse TMEM16A channel activation, primary screen; Q8BHY3; B-score at 10 µM; hit rate 0.3% among 340,000; HEK293 TMEM16A/YFP-H148Q/I152L, iodide quench fluorescence; active compounds read low;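 active = fluorescence-ratio B-score plate-corrected deviation score at least 3 library SD below zero, with starting fluorescence score within 5 deviations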;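 also: channel opened by trigger with iodide after compound preincubation; score built on the fluorescence ratio of max minus min over baseline; more negative score means more quench and so TMEM16A activation or potentiation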
CHT allo act: human CHT allosteric activation; Q9GZV3; CHT-expressing cells, membrane potential dye, choline EC20; active compounds read high; LV-AA mutant CHT in HEK293 cells; B-score at 10 µM; hit rate 0.49% among 310,000;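 active = initial fluorescence not abnormally high and integrated response B-score, plate-corrected, over 3 SD above library mean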
Target sequence (Q9GZV3 whole entry, looked up): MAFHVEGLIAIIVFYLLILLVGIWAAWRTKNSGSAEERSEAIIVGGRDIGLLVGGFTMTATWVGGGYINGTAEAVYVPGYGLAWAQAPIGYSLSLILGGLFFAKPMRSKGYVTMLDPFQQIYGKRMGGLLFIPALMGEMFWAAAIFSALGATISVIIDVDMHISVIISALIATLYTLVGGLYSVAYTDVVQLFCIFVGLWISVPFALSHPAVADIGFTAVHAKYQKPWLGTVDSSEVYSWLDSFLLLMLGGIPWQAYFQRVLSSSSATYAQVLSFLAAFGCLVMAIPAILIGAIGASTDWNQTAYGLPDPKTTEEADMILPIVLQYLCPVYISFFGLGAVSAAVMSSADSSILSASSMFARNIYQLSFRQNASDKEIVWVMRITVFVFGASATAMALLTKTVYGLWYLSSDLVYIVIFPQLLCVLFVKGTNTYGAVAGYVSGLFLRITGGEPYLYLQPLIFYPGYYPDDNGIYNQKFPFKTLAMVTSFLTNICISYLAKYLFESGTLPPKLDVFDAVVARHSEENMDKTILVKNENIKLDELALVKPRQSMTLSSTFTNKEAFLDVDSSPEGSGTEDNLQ
CHT block: inhibitors of human choline transporter CHT | Q9GZV3 | CHT-expressing cells, membrane potential dye, choline response; active compounds read low | B-score at 10 µM | hit rate 0.86% among 310,000;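 active = B-score over 3 SD under the library average, and starting fluorescence ratio not unusually high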;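 also: choline stimulus applied at its EC90 after an EC20 pre-addition; B-score computed on integrated fluorescence ratio after choline addition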
TMEM16A inh: mouse TMEM16A channel inhibition, primary screen; Q8BHY3; HEK293 TMEM16A/YFP iodide influx fluorescence, ionomycin; normalized B-score (activity score, 25-100; higher = stronger inhibition) at 10 µM; hit rate 1.2% among 310,000; AID 588511;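 active = ratio plate-corrected score three or more library SD toward inhibition, starting fluorescence score within five deviations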;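 also: score derived from kinetic fluorescence span divided by baseline fluorescence per well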
TMEM16A reconf: re-confirmation of mouse TMEM16A chloride channel inhibitors. shares compounds with TMEM16A inh. HEK293 TMEM16A/YFP-H148Q, iodide quench fluorescence; ionomycin added to raise cell calcium. inhibition, % at 10 µM. hit rate 39% among 2,300. AID 652189;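 active = mean duplicate percent inhibition, scaled so buffer wells are 0 and the reference blocker 100, over three buffer SD above buffer mean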
TMEM16A Ca cntr: calcium mobilization counter-screen hit for TMEM16A inhibitor series | shares compounds with TMEM16A inh | TMEM16A/YFP HEK293, Fluo4 calcium mobilization | calcium response (% of ionomycin), % at 10 µM | hit rate 2% among 2,300 | AID 652231;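 active = duplicate-averaged calcium signal over 20% of the ionomycin maximum, relative to buffer baseline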;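 also: each well's signal is peak minus trough fluorescence divided by its pre-addition baseline; 0% = buffer wells and 100% = ionomycin wells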
Parental YFP cnt: counter-screen for TMEM16A inhibitors: effect in parental YFP-HEK293 cells | 2,300 tested, under 10 active | YFP ratio F(max-min)/F0 at 10 µM | iodide YFP quench, ionomycin | AID 652233 | shares compounds with TMEM16A inh;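 active = yellow fluorescent protein signal ratio exceeding the buffer control mean by over 5 SD of those controls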;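 also: ratio is mean of duplicate wells from kinetic YFP trace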
ClC-1 rat inh: blocks the rat ClC-1 voltage-dependent chloride channel; shares compounds with TMEM16A inh; ratio percent, % at 10 µM; 2,300 tested, under 10 active; CHO ClC-1-YFP, iodide influx fluorescence quench; iodide control reads 0, buffer control 100;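 active = duplicate-mean ratio percent above the mean of iodide-only control wells, which defines zero, plus 5 of their SD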;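 also: higher percent means stronger block of ClC-1 iodide influx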
Numbers without * were called inactive; i = inactive; x = no result shown. Shown are actives, neighbours in structure and some others; about 2.5% of the full set was active somewhere.

SMILES	PKA-R1A act	PKA-R2B act	TMEM16A act	CHT allo act	CHT block	TMEM16A inh	TMEM16A reconf	TMEM16A Ca cntr	Parental YFP cnt	ClC-1 rat inh
COc1cc(/C=C2/C(=O)NN(c3ccc(Cl)c(Cl)c3)C2=O)cc([N+](=O)[O-])c1O	5	-4	i	i	i	i	x	x	x	x
c1ccc2c(c1)[nH]c1c(N3CCSCC3)ncnc12	-6	-6	i	i	i	25*	28%*	i	-0.88	-20
CC(=O)N1CCSc2ccc(S(=O)(=O)NCCc3ccc(Cl)cc3)cc21	-9	0	i	i	i	100*	34%*	i	-0.86	-11
NC(=O)[C@@H]1[C@@H]2C(=O)N(c3ccc(F)cc3)C(=O)[C@@H]2[C@H]2C=Cc3ccccc3N21	x	x	i	i	i	i	20%*	i	-1	-5
O=C(O)c1c(NC(=O)c2cccc3ccccc23)sc2c1CCC2	0	5	i	i	i	100*	24%*	i	-1	-14
CCOc1ccc(CCNC(=O)c2ccc3nc(N4CCOCC4)sc3c2)cc1OCC	-10	0	i	i	i	i	x	x	x	x
C=CCSc1nnc(CNC(=O)c2ccc(Cl)cc2)n1CC	-13	-4	i	i	i	i	x	x	x	x
COc1ccc(N(C)C2=NS(=O)(=O)c3ccccc32)cc1	6	9	i	i	i	100*	i	i	-1.1	-2
NC(=S)c1cc2cc(Cl)ccc2oc1=O	x	x	i	i	i	i	x	x	x	x
CC(C)n1c(SCC(=O)Nc2nncs2)nnc1-c1ccco1	x	x	x	i	i	i	x	x	x	x
C=CCn1c(SC(C)C(=O)NCc2ccc3c(c2)OCO3)nc2scc(-c3ccccc3)c2c1=O (configuration not stated)	3	-4	i	i	i	100*	i	i	-1.2	-7
O=C(C1CC1)N(CCc1ccccc1)Cc1nc2ccccc2c(=O)[nH]1	-8	-7	i	i	i	i	x	x	x	x
O=C(N1CCN(Cc2ccc3c(c2)OCO3)CC1)C(Cl)(Cl)Cl	7	11	i	i	i	i	x	x	x	x
COc1ccc(C(=O)N2CCCC(c3nc(-c4cccs4)no3)C2)cc1 (configuration not stated)	-4	-2	i	i	i	25*	i	i	-1.1	-8
COc1ccc(C(=O)Nc2ccc(S(=O)(=O)N3CCc4ccccc43)cc2)cc1	0	0	i	i	i	100*	34%*	i	-1.1	-10
COc1ccc(NC(=O)c2ccc(COc3ccccc3)o2)cc1	4	-6	i	i	i	i	x	x	x	x
C[N+]1(C)CC2=Cc3ccccc3CC2C1 (configuration not stated)	-21	-12	i	i	i	i	x	x	x	x
CCC(C(=O)NCc1cccnc1)n1nc(C)n2c(cc3occc32)c1=O (configuration not stated)	1	-7	i	i	i	i	x	x	x	x
Cc1csc2c(N3CCN(C(=O)Nc4ccc(Cl)c(Cl)c4)CC3)ncnc12	-4	4	i	i	i	25*	29%*	i	-0.8	-20
CN(CCOc1ccccc1)CC(=O)Nc1ccc([N+](=O)[O-])cc1Cl	-18	0	i	i	i	25*	19%*	i	-1.1	-8
CCN(CC)S(=O)(=O)c1ccc(C(=O)Nc2ccc(Cc3ccncc3)cc2)cc1	-3	0	i	i	i	100*	28%*	i	-1.1	-21
CCOC(=O)C(C)Sc1nc2c(cnn2-c2ccc(F)cc2)c(=O)[nH]1 (configuration not stated)	-4	7	i	i	i	i	x	x	x	x
Cc1cccc(N2CCN(C(=O)CCC(=O)N3CC(C)Oc4ccccc43)CC2)c1C (configuration not stated)	-8	6	i	i	i	25*	i	i	-0.95	0
C#CCOC(=O)Nc1ccc(OCC(F)(F)F)nc1	0	-3	i	i	i	i	x	x	x	x
COc1ccc(CC(=O)Nc2ccc(S(=O)(=O)N(C)C3CCN(C)CC3)cc2)cc1	-5	0	i	x	x	x	x	x	x	x
SMILES	PKA-R1A act	PKA-R2B act	TMEM16A act	CHT allo act	CHT block	TMEM16A inh	TMEM16A reconf	TMEM16A Ca cntr	Parental YFP cnt	ClC-1 rat inh
CCc1ccc(C(=O)OCC(=O)c2c(N)n(CC(C)C)c(=O)n(C)c2=O)cc1	-9	-18	i	i	i	25*	i	i	-0.88	-10
CSc1nc2ccc(NS(=O)(=O)c3ccc4c(c3)OCCO4)cc2s1	4	-3	i	i	i	100*	18%*	i	-0.93	-16
Cc1nn(-c2ccccc2)c(C)c1C(=O)OCC(=O)NC12CC3CC(CC(C3)C1)C2	1	-9	i	i	i	i	x	x	x	x
CCC1(c2ccc(F)cc2)NC(=O)N(CC(=O)N2CCN(C(=O)c3ccco3)CC2)C1=O (configuration not stated)	2	-6	i	x	x	x	x	x	x	x
COc1ccccc1CNS(=O)(=O)c1ccc(-c2cnc(C3CC3)o2)cc1	-12	-11	i	i	i	i	x	x	x	x
Cc1cc(C(=O)CSc2nnc(-c3ccco3)o2)c(C)n1Cc1ccco1	11	5	i	i	i	i	i	i	-0.99	-14
COc1ccccc1N1CCN(c2ncnc3c2oc2ccccc23)CC1	-11	6	i	i	i	100*	i	i	-1	-8
Cc1ccccc1OCc1nc(-c2ccc(NC(=O)c3ccco3)cc2)no1	7	-4	i	i	i	25*	i	i	-1	-10
Cc1cc(C(=O)CSc2nnc(-c3cccs3)o2)c(C)n1-c1ccccc1	-14	-2	i	i	i	100*	i	i	-1.3	-6
COc1cccc(C(=O)NC2CCN(CC(=O)Nc3ccccc3Cl)CC2)c1	12	11	i	i	i	i	x	x	x	x
